From PubChem BioAssay (NCI) come the findings set out here.

Some test systems named below: SR leukemia; RPMI-8226 leukemia; OVCAR-8 ovarian; OVCAR-5 ovarian; OVCAR-4 ovarian; SK-OV-3 ovarian; IGROV1 ovarian; OVCAR-3 ovarian; HS 578T breast; NCI/ADR-RES ovarian.
Assay in all cases: NCI-60 one-dose screen, 48 h (100 = growth as untreated, 0 = no growth, -100 = all killed)

Compounds without any hit were thinned out: in the full panel of roughly 83,000, 20% have a hit.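 A percent growth of 40 corresponds to 60% growth inhibition; 0 means no net growth; -100 means all cells died. Active threshold: below 10.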 Values without a mark were called inactive. The source made the active and inactive calls.

For the compound `CC(=O)/C=C/c1ccc(N(C)Cc2ccc(C(C)(C)C)cc2)cc1`, the growth was 80.4% with SR leukemia (10 µM); -29.5% (active) with SR leukemia (100 µM); 78.2% in the assay with RPMI-8226 leukemia (10 µM); -49.8% (active) in the assay on RPMI-8226 leukemia (100 µM); 92.4% in the assay on OVCAR-8 ovarian (10 µM); -54.8% (active) in the assay on OVCAR-8 ovarian (100 µM). Also, the growth in the assay with OVCAR-5 ovarian (10 µM) is 102%; in the assay with OVCAR-5 ovarian (100 µM) it was -72% (active); with OVCAR-4 ovarian (10 µM), 85.2%; with OVCAR-4 ovarian (100 µM), -68.9% (active); in the assay with SK-OV-3 ovarian (10 µM), 98.4%; with SK-OV-3 ovarian (100 µM), -29.8% (active). Further, the growth with IGROV1 ovarian (10 µM) was 99%; in the assay on IGROV1 ovarian (100 µM), 1.66% (active); in the assay on OVCAR-3 ovarian (10 µM) it was 101%; in the assay on OVCAR-3 ovarian (100 µM), -93.2% (active); in the assay with HS 578T breast (10 µM) it was 87.1%; in the assay on HS 578T breast (100 µM), -33.3% (active).
For the compound `COc1ccc(C(=O)/C=C/c2ccc(OCc3ccc(Cl)cc3)cc2)cc1OC`, the growth is 78.2% with SR leukemia (10 µM); 43.8% in the assay with SR leukemia (100 µM); 88.5% in the assay on RPMI-8226 leukemia (10 µM); 55.8% in the assay on RPMI-8226 leukemia (100 µM); 92% in the assay with OVCAR-8 ovarian (10 µM); -8.35% (active) in the assay on OVCAR-8 ovarian (100 µM). The growth in the assay with OVCAR-5 ovarian (10 µM) was 103%; in the assay on OVCAR-5 ovarian (100 µM), 135%; with OVCAR-4 ovarian (10 µM), 86%; in the assay on OVCAR-4 ovarian (100 µM) it was -4.25% (active); in the assay with SK-OV-3 ovarian (10 µM), 120%; with SK-OV-3 ovarian (100 µM) it was 7.5% (active). In addition, the growth was 105% with IGROV1 ovarian (10 µM); 4.98% (active) with IGROV1 ovarian (100 µM); 104% in the assay with OVCAR-3 ovarian (10 µM); -45.2% (active) in the assay on OVCAR-3 ovarian (100 µM); 93.5% in the assay on HS 578T breast (10 µM); -1.6% (active) in the assay on HS 578T breast (100 µM). Moreover, the growth with NCI/ADR-RES ovarian (10 µM) is 91.5%; in the assay with NCI/ADR-RES ovarian (100 µM), 0.0169% (active).
With `CCCCn1c(C(=O)c2c[nH]c3ccccc23)n[nH]c1=S`, the growth is 91.7% in the assay on SR leukemia (10 µM unless noted); 78.7% in the assay on RPMI-8226 leukemia (10 µM unless noted); 93.1% with OVCAR-8 ovarian (10 µM unless noted); 133% with OVCAR-5 ovarian (10 µM unless noted); 92.4% in the assay with OVCAR-4 ovarian (10 µM unless noted); 88.4% in the assay on SK-OV-3 ovarian (10 µM unless noted). Besides, the growth was 87.7% with IGROV1 ovarian (10 µM unless noted) and 106% in the assay on OVCAR-3 ovarian (10 µM unless noted).
For `Cc1cc2nc(C(Cl)Cl)nc(-c3ccc(Cl)cc3)n2n1`, the growth with SR leukemia (10 µM unless noted) was 9.87% (active); in the assay on RPMI-8226 leukemia (10 µM unless noted), -7.69% (active); in the assay with OVCAR-8 ovarian (10 µM unless noted), 12.8%; in the assay on OVCAR-5 ovarian (10 µM unless noted), -0.203% (active); with OVCAR-4 ovarian (10 µM unless noted), -19.6% (active); with SK-OV-3 ovarian (10 µM unless noted), -6.97% (active). Besides, the values for the growth in the assay with IGROV1 ovarian (10 µM unless noted), with OVCAR-3 ovarian (10 µM unless noted) and in the assay on HS 578T breast (10 µM unless noted) were 5.11% (active), -26.6% (active) and -32% (active), respectively.
Take `COc1ccc(-c2nc(Cl)c3c(C)nn(-c4ccc(F)cc4)c3n2)cc1`: the growth was 103% in the assay on SR leukemia (10 µM unless noted); 102% with RPMI-8226 leukemia (10 µM unless noted); 99.2% in the assay on OVCAR-8 ovarian (10 µM unless noted); 110% in the assay on OVCAR-5 ovarian (10 µM unless noted); 107% in the assay on OVCAR-4 ovarian (10 µM unless noted); 102% in the assay on SK-OV-3 ovarian (10 µM unless noted). Also, the growth with IGROV1 ovarian (10 µM unless noted) was 109%; in the assay with OVCAR-3 ovarian (10 µM unless noted), 106%; with HS 578T breast (10 µM unless noted), 103%.
In the case of `C=CCNC(=O)Cc1c(-c2ccc(OC)cc2)oc2c(OC)c3c(c(OC)c12)OCO3`, the growth is 97.4% in the assay on SR leukemia (10 µM unless noted); 97.5% in the assay with RPMI-8226 leukemia (10 µM unless noted); 95.9% in the assay on OVCAR-8 ovarian (10 µM unless noted); 101% in the assay on OVCAR-5 ovarian (10 µM unless noted); 102% with OVCAR-4 ovarian (10 µM unless noted); 110% in the assay with SK-OV-3 ovarian (10 µM unless noted). For the same compound, the growth in the assay on IGROV1 ovarian (10 µM unless noted) is 82.3%; in the assay with OVCAR-3 ovarian (10 µM unless noted) it was 118%; in the assay on HS 578T breast (10 µM unless noted), 103%.
Turning to `CCN(CC)/C([O-])=c1\cccc\c1=C1\N=C(c2ccccc2)N=C1[n+]1ccc(-c2ccccc2)cc1`, the growth was 102% in the assay on SR leukemia (10 µM unless noted); 98.4% in the assay on RPMI-8226 leukemia (10 µM unless noted); 97.6% with OVCAR-8 ovarian (10 µM unless noted); 87.8% in the assay on OVCAR-5 ovarian (10 µM unless noted); 99.5% in the assay on OVCAR-4 ovarian (10 µM unless noted); 105% with SK-OV-3 ovarian (10 µM unless noted). In addition, the results for the growth in the assay on IGROV1 ovarian (10 µM unless noted), with OVCAR-3 ovarian (10 µM unless noted) and in the assay on HS 578T breast (10 µM unless noted) were 54.7%, 94% and 109%, respectively.
For `CC(=O)/C=C/c1ccc(N(CCO)Cc2ccc(C(C)(C)C)cc2)cc1`, the growth in the assay on SR leukemia (10 µM) was 83%; in the assay on SR leukemia (100 µM) it was -62.1% (active); in the assay with OVCAR-8 ovarian (10 µM), 80.7%; in the assay on OVCAR-8 ovarian (100 µM), -81.1% (active); with OVCAR-5 ovarian (10 µM) it was 78.2%; in the assay on OVCAR-5 ovarian (100 µM), -98.5% (active). The growth is 65.7% with OVCAR-4 ovarian (10 µM); -89.2% (active) in the assay with OVCAR-4 ovarian (100 µM); 83.7% with SK-OV-3 ovarian (10 µM); -99% (active) with SK-OV-3 ovarian (100 µM); 96.6% in the assay with IGROV1 ovarian (10 µM); -65.9% (active) with IGROV1 ovarian (100 µM). Besides, the growth in the assay with OVCAR-3 ovarian (10 µM) was 84.4%; with OVCAR-3 ovarian (100 µM) it was -95% (active); in the assay with NCI/ADR-RES ovarian (10 µM), 67%; with NCI/ADR-RES ovarian (100 µM), -88.3% (active).
For `O=C(Cn1cc(CN2CCN(c3ccnc4cc(Cl)ccc34)CC2)nn1)Nc1cccc([N+](=O)[O-])c1`, the growth is 33% in the assay with SR leukemia (10 µM unless noted); 57.6% with RPMI-8226 leukemia (10 µM unless noted); 74.7% in the assay with OVCAR-8 ovarian (10 µM unless noted); 96.4% with OVCAR-5 ovarian (10 µM unless noted); 92.4% in the assay on OVCAR-4 ovarian (10 µM unless noted); 76.1% in the assay with SK-OV-3 ovarian (10 µM unless noted). The figures for the growth with IGROV1 ovarian (10 µM unless noted), in the assay on OVCAR-3 ovarian (10 µM unless noted) and in the assay with HS 578T breast (10 µM unless noted) were -94.7% (active), 87.9% and 82.6%, respectively.
Regarding `O=C(/C=C/c1cccc(Oc2ccc(Cl)cc2)c1)c1ccccc1`, the growth is 53.5% in the assay with SR leukemia (10 µM); -25.1% (active) in the assay on SR leukemia (100 µM); 0.961% (active) in the assay with RPMI-8226 leukemia (10 µM); -30.3% (active) with RPMI-8226 leukemia (100 µM); 91.8% with OVCAR-8 ovarian (10 µM); -50.8% (active) in the assay with OVCAR-8 ovarian (100 µM). The growth in the assay with OVCAR-5 ovarian (10 µM) was 96%; in the assay on OVCAR-5 ovarian (100 µM), -82.2% (active); in the assay with OVCAR-4 ovarian (10 µM) it was 90.3%; in the assay with OVCAR-4 ovarian (100 µM), -80.1% (active); in the assay on SK-OV-3 ovarian (10 µM), 114%; in the assay on SK-OV-3 ovarian (100 µM), -93.7% (active). Moreover, the growth in the assay with IGROV1 ovarian (10 µM) was 102%; in the assay with IGROV1 ovarian (100 µM), -49.9% (active); in the assay on OVCAR-3 ovarian (10 µM), 93.3%; with OVCAR-3 ovarian (100 µM), -94.3% (active); in the assay with HS 578T breast (10 µM), 97.5%; in the assay on HS 578T breast (100 µM) it was -28.2% (active). For the same compound, the growth was 98.8% in the assay on NCI/ADR-RES ovarian (10 µM) and -46.5% (active) in the assay with NCI/ADR-RES ovarian (100 µM).
